# The list is not random: actives were taken first. Their share in the collection is about 3.4%.
# Env fusion inh: blocks HIV Env-driven cell-cell fusion; HeLa-JRFL Env/CEM21 cell fusion, luciferase; inhibition, % at 12.3 µM; hit rate 1.1% among 360,000;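 active means mean replicate inhibition score of at least 50 and every replicate individually at or above 50; inconclusive means only one of the two criteria met; inactive means mean below 50 and not all replicates reaching 50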;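 further: 0% = plate neutral controls and 100% = maraviroc near 300 nM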
# Wnt act: Wnt/beta-catenin pathway activation; Wnt/beta-catenin reporter cell assay, activator, plate reader; hit rate 1.2% among 300,000; AID 743398; activation, % at 9.35 µM; in the data active means activation above about 30%, passing the limit was not always enough; inconclusive means no clear call, values can overlap the other calls;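 further: 0% = neutral control wells and 100% = positive control wells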
# miR122 inh: miR-122 inhibition in Huh7 cells; activation (reporter increase), % at 12.5 µM; hit rate 0.3% among 340,000; Huh7 miR-122 Renilla luciferase sensor, 48 h; neutral wells = 0, positive control = 100;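 active means mean replicate activation score at least 90 and every replicate individually at or above 90; inconclusive means only one of the two criteria met; inactive means neither criterion met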;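 further: higher luciferase means less miR-122 activity so hits act as miR-122 inhibitors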
# MITF act: activators of MITF-driven TRPM1 promoter activity in SK-MEL-5 cells; hit rate 0.75% among 300,000; AID 588334; activation, % at 12.5 µM; SK-MEL-5 TRPM1-promoter luciferase, 24 h; % of positive control, neutral wells = 0;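 active means mean activation of at least 80% with every replicate also reaching 80%; inconclusive means mean reaches 80% but some replicate falls short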;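 further: 0% = neutral control wells and 100% = parthenolide positive control wells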
# esBAF inh: inhibitors of esBAF chromatin remodeling in mouse ES cells; Bmi1-luciferase knock-in reporter, 24 h; 100% = twice the neutral-well signal; reporter increase, % at 12.5 µM; hit rate 2% among 350,000; AID 602393; in the data active means activation above about 40%; inconclusive means no clear call, values can overlap the other calls;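 further: 0% = median of the plate's neutral control wells and 100% = double that signal; a rise in the Bmi1 reporter signal indicates esBAF inhibition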
# The depositor's hits bear a star; i = inactive; ? = inconclusive; . = not tested or not shown; [ ] = dose if it differs, or a comment.
SMILES,Env fusion inh,Wnt act,miR122 inh,MITF act,esBAF inh
Cc1csc(NC(=O)c2ccccc2)n1,-22.7,13.5,-1.0,.,37.4
Fc1ccccc1NC(=S)N/N=C/c1ccccc1Br,-198.7,.,16.8,.,60.4*
Cc1ccc(Nc2c(-c3ccc(N4CCOCC4)cc3)nc3cnccn23)cc1,3.5,-4.8,19.2,37.8,.
Cc1cccc2[nH]c(-c3ccc(NC(=O)c4ccco4)cc3)nc12,.,.,-4.8,48.9,83.7*
CC(C)NC(=O)N(C)C[C@@H]1Oc2ccc(NS(=O)(=O)c3ccc(F)cc3)cc2C(=O)N([C@@H](C)CO)C[C@H]1C,.,.,-4.9[16.7 µM],.,-5.8
N#Cc1nc(COc2cccc(Cl)c2)oc1NCc1ccco1,-11.2,11.9,-2.1,47.4,50.8*
O=C(C[C@@H]1CC[C@@H](NC(=O)C2CCC2)[C@H](CO)O1)Nc1nccs1,-3.3[16.7 µM],.,.,.,-2.4
Clc1ccc(-c2nc3ccccc3[nH]2)cn1,-25.5,0.1,3.8,57.0,49.8*
CC(CC(=O)O)CC(=O)Nc1cc(C(F)(F)F)cc(C(F)(F)F)c1 (configuration not stated),2.9,51.3*,.,.,.
CCCCNCc1nc2ccccc2c(=O)[nH]1,6.4,-1.0,.,-6.5,.
Cc1ccc(NC(=O)c2cc3c(s2)CCC3)cc1S(=O)(=O)N1CCOCC1,58.3*,.,47.8,.,25.0
Cc1cc(O)ccc1Nc1cc(-c2cccc(N(C)C)c2)ncn1,-30.4,-0.5,-8.0,.,55.4*
C[C@H](CO)N1C[C@H](C)[C@H](CN(C)C(=O)C2CCCCC2)Oc2cc(Br)ccc2S1(=O)=O,55.2*[16.7 µM],.,-7.3[16.7 µM],.,-0.3
CN1CCSc2ccc(C(=O)NCc3ccccc3F)cc21,-25.6,6.2,7.7,48.7,29.9
Cc1cc(C(=O)COc2ccccc2[N+](=O)[O-])c(C)n1C1CC1,-20.2,?,.,23.9,.
O=C(O)[C@@H]1[C@@H](CO)[C@@H]2Cn3c(ccc(/C=C/c4ccccc4)c3=O)[C@@H]2N1C(=O)C1CCCC1,-54.8[16.7 µM],.,.,.,.
Cc1ccc(S(=O)(=O)Nc2ccc3c(c2)C(=O)N([C@@H](C)CO)C[C@@H](C)[C@H](CN(C)C(=O)c2ccccc2)OCCCC[C@@H](C)O3)cc1,7.9[16.7 µM],.,-8.0[16.7 µM],.,8.2
NC(=O)c1cc(Cc2ccccc2)sc1NC(=O)c1ccco1,.,27.2,-7.9,118.2*,85.4*
C=CCc1cccc(/C=N/NC(=O)c2ccccc2OC)c1O,1.1,11.8,3.2,14.0,43.9*
CCN(CC)c1ccc(N)cc1S(=O)(=O)Nc1ccccc1OC,9.6,-1.0,27.1,-5.4,.
CC(=O)Nc1cc(S(=O)(=O)Nc2ccc(C)cc2)c(C)cc1C,.,-0.6,128.6*,3.9,-5.4
O=C(Nc1ccc2c(c1)OCCO2)N1CCN(Cc2ccccc2)CC1,1.1,24.6,-6.2,58.9,55.3*
C[C@H](CO)N1C[C@H](C)[C@@H](CN(C)C(=O)NC2CCCC2)Oc2cc(C#Cc3ccc(F)cc3)ccc2S1(=O)=O,12.8[16.7 µM],.,46.1[16.7 µM],.,-2.9
O=C(C[C@H]1CC[C@H]2[C@@H](COC[C@H](O)CN2C(=O)Nc2ccc(Cl)c(Cl)c2)O1)NCc1ccncc1,70.4*[16.7 µM],.,-5.4[16.7 µM],.,1.9
C[C@H]1CN([C@@H](C)CO)C(=O)c2cc(NC(=O)Cn3cnnn3)ccc2O[C@@H]1CN(C)S(=O)(=O)c1cn(C)cn1,.,.,-1.8[16.7 µM],.,-0.7
SMILES,Env fusion inh,Wnt act,miR122 inh,MITF act,esBAF inh
C#CCSc1ncc(-c2ccccc2)cn1,-49.6,9.2,-8.9,59.0,72.7*
O=Cc1c(NCc2ccco2)nc2ccccn2c1=O,5.1,5.0,.,6.1,.
Cc1noc(C)c1S(=O)(=O)N(C)C[C@@H]1Oc2ccc(NS(=O)(=O)c3ccccc3)cc2CC(=O)N([C@H](C)CO)C[C@H]1C,-14.3[16.7 µM],.,-4.0[16.7 µM],.,-0.9
S=C(NCC1CCCO1)Nc1ccc(Cl)cc1Cl (configuration not stated),9.6,?,26.8,10.4,49.0*
O=C(C[C@H]1CC[C@H](NC(=O)c2ccncc2)[C@H](CO)O1)NCC1CC1,-6.6[16.7 µM],.,.,.,-2.4
CCC(=O)N1C[C@@H](C)[C@H](OC)CN(C)C(=O)c2ccc(NC(=O)C3CCOCC3)cc2OC[C@H]1C,6.8[16.7 µM],.,8.2[16.7 µM],.,-5.7
COc1cc(C2Nc3ccccc3C(=O)N2c2ccc(Cl)cc2)c(Cl)cc1OCC(=O)O (configuration not stated),.,48.0*,-4.8,71.2,.
